Bioassay records: PubChem BioAssay, National Center for Advancing Translational Sciences (NCATS)
The list is not random: actives were taken first. Their share in the collection is about 8%.
SW480 rereplic – DNA re-replication induction in SW480 cells; 340,000 compounds, 1.8% hits; Potency, µM (doses to about 46.1 µM), without a hit: at the highest dose re-replication activation, hits mostly activators; SW480 DNA re-replication, Hoechst DNA content imaging, 48 h; AID 624297; also: % of control where 0% means no effect; nearly all actives have a fitted effect of over 55% in size
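Image-based DNA-content assay: after two days of treatment, nuclei were labelled with the DNA dye Hoechst and imaged, and hits were compounds raising the count of nuclei showing high fluorescence intensity.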
MCF10A rerep – inducers of DNA re-replication in MCF 10A breast cells; 350,000 compounds, 2.9% hits; MCF 10A DNA re-replication, Hoechst nuclear intensity, 48 h; Potency, µM (titrated, usually from 46.1 µM), for inactives: at the top dose activity, positive = re-replication, usual class: activators; AID 624296; also: % of control where 0% means no effect; nearly all actives have a fitted effect of over 50% in size
HT1080-NT tox – kills 2HG-producing HT-1080-NT fibrosarcoma cells | AID 686970 | Potency, µM (series often up to 46.1 µM), without a hit: top-dose activity, negative = less viability, hits mostly cytotoxic | HT-1080-NT fibrosarcoma viability, CellTiter-Glo ATP luminescence, 48 h | 360,000 compounds, 1.6% hits;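 also: NT is the 2HG producing partner of a matched IDH1 knockdown line; 0% = DMSO-treated cells and -100% = media-only wells without cells; nearly all actives have a fitted effect of over 55% in size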
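Read-out is CellTiter-Glo luminescence after 10 minutes at room temperature, following 48 hours' compound treatment of HT-1080-NT cells (750 cells/well, RPMI, 5% FBS, 37 degrees C).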
KB-3-1 cytotox – KB-3-1 parental cell cytotoxicity; KB-3-1 viability, CellTiter-Glo ATP luminescence, 72 h; Potency, µM (doses to about 46.1 µM), actives largely listed as cytotoxic; 400,000 compounds, 1.4% hits; AID 1347075; also: % is scaled to controls: 0 for no effect and ±100 for the full control effect; nearly all actives have a fitted effect of over 60% in size
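Cytotoxicity measured as CellTiter-Glo luminescence after 72 h at 37 C. Compound titrations were pinned onto drug-naive KB-3-1 parental adenocarcinoma cells grown in DMEM with 10% FBS, and normalized data fitted to concentration-response curves.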
KB-V1 MDR tox – kills drug-selected multidrug resistant KB-V1 cells | 400,000 compounds, 3.4% hits | KB-V1 MDR cells viability, CellTiter-Glo, 72 h | Potency, µM (top dose mostly 46.1 µM), usual class: cytotoxic; also: % is scaled to controls: 0 for no effect and ±100 for the full control effect; nearly all actives have a fitted effect of over 60% in size
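Cytotoxicity toward P-gp-expressing KB-V1 cells was determined as loss of CellTiter-Glo luminescence after 72 h at 37 degrees C. Compounds were tested in quantitative HTS format across a concentration range, with curves fitted to normalized data.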
HT1080 IDH1KD tx – toxicity to HT-1080 IDH1 knockdown cells (counter line); HT-1080 IDH1 knockdown viability, ATP luminescence, 48 h; Potency, µM (titrated, usually from 46.1 µM), for inactives: top-dose activity, negative = toxicity, hits mostly cytotoxic; 360,000 compounds, 2% hits; AID 686971;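 also: 0% = DMSO wells and -100% = cell-free medium wells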
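HT-1080-IDH1KD cells (IDH1 knocked down), 750/well in RPMI with 5% FBS, treated with compound 48 h at 37 degrees C. Viability by CellTiter-Glo luminescence, normalised to DMSO and no-cell wells; concentration-response curves classed.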
* hit, by the source's call; i = inactive; ? = inconclusive; . = not tested or not shown; [ ] = remark or other dose. Calls follow the shape of the dose curve; as a rule, active = well fitted curve in the direction sought with a large enough effect; inconclusive = small, poorly fitted or top-dose-only effect, or another doubt; inactive = no such curve, though single readings can be large; an effect the other way counts as inactive or inconclusive. Potency is read from the fitted curve at half-maximal effect.

SMILES	SW480 rereplic	MCF10A rerep	HT1080-NT tox	KB-3-1 cytotox	KB-V1 MDR tox	HT1080 IDH1KD tx
Cn1c(C(=O)N2CCN(c3ccc(Cl)cc3)CC2)cc2c(=O)[nH]c3ccccc3c21	1%	?	-8%	i	i	-4%
COc1ccc(CNc2ncnc3nc[nH]c23)cc1	.	.	1%	i	i	-5%
COc1ccc(CCNc2nc(-c3ccc(OC)c(OC)c3)cc(C(F)(F)F)n2)cc1OC	.	.	.	?	i	.
O=C(Nc1ccc2c(c1)OCCO2)c1ccc(Cl)c(Cl)c1	-1%	10%	-15%	i	i	-17%
CCOc1ccc(CCNC(=O)C2CCN(Cc3nc(-c4ccc(OC)c(OC)c4)oc3C)CC2)cc1OCC	.	.	.	i	i	.
CCOc1ccc(-c2nnc(SCC(=O)NC(C)(C)C)nc2-c2ccc(OCC)c(OC)c2)cc1OC	-3%	0%	-9%	i	i	0%
Cn1c(SCC(=O)N2c3ccccc3Sc3ccc(Cl)cc32)nnc1-c1ccco1	1%	?	0%	i	23µM*	7%
Cc1ccccc1/C=C/c1nc2ccccc2c(=O)n1CCc1ccccc1	-41%	-2%	-7%	i	2.6µM*	1%
FC(F)(F)c1cc(CCN2CCNC[C@@H]2CC2CCCCC2)cc(C(F)(F)F)c1	24%	18µM*	?	i	i	?
CNc1ncnc2c1ncn2[C@@H]1O[C@H](CO)[C@@H](O)[C@H]1O	0%	20%	14%	i	i	12%
Cc1cccc(-n2ccnc2SCC(=O)Nc2cc(C)on2)c1	-9%	-13%	18%	i	i	15%
O=C(CSc1nc(C2CC2)nc2ccccc12)N1CCCCC1	15%	28%	-15%	i	i	-18%
CC(C)(C)c1ccc(C(=O)CCCSC2=C(C#N)C(c3ccco3)C3=C(CCCC3=O)N2)cc1 (stereo not given)	?	?	?	?	10µM*	-19%
O=C(/C=C/c1cccc([N+](=O)[O-])c1)NC(=S)Nc1cccc(NC(=O)c2ccccc2Cl)c1	?	16%	?	16µM*	?	?
COC(=O)c1ccc(OCC2c3cc(OC)c(OC)cc3CCN2C(=O)c2ccccc2F)cc1 (stereo not given)	.	.	.	i	i	.
CCN1/C(=C/c2cc[n+](C)cc2)C=Cc2cc(C)ccc21	-8%	3%	-5%	2.9µM*	i	?
CCc1ccc(-c2nc(C(N)=O)c3[nH]c(=O)n(-c4ccccc4OC)c3n2)cc1	9.2µM*	?	?	i	i	?
CCOC(=O)C1=C(C)Nc2nc(SC)nn2C1c1ccc(C(=O)OC)cc1 (stereo not given)	-4%	-1%	2%	i	5.8µM*	9%
C=CC[C@@H](CC(=O)N(CCO)Cc1ccccc1)C(=O)N[C@H](COC(=O)[C@@H](CC=C)CC(=O)OC(C)(C)C)Cc1c[nH]c2ccccc12	8%	10µM*	-26%	i	i	-25%
COc1ccc(N=C2SCC(c3ccc(C)cc3)=NN2CCO)cc1	-52%	-3%	-24%	i	i	?
O=C(OCn1ncc(Cl)c(Cl)c1=O)c1ccccc1Cl	7.3µM*	5.8µM*	7.3µM*	3.7µM*	?	5.8µM*
Cc1cc(C)cc(NS(=O)(=O)c2ccc(N3CCCCS3(=O)=O)cc2)c1	.	.	.	i	?	.
CC(=O)Nc1nonc1-c1nnc(SCC(=O)Nc2ccccc2Cl)n1C	.	.	.	i	i	.
CC(NC(=O)CN(c1cccc(C(F)(F)F)c1)S(=O)(=O)c1ccc(Cl)c([N+](=O)[O-])c1)c1ccccc1 (stereo not given)	?	?	23µM*	?	?	18µM*
O=S1(=O)C=C(Sc2nc3cc(Cl)ccc3o2)c2ccccc21	?	?	5.2µM*	?	?	5.2µM*
SMILES	SW480 rereplic	MCF10A rerep	HT1080-NT tox	KB-3-1 cytotox	KB-V1 MDR tox	HT1080 IDH1KD tx
COc1cc(C2CC(=O)Nc3n[nH]c(-c4ccccc4)c32)cc(OC)c1OC (stereo not given)	?	?	?	21µM*	i	?
COc1ccc(-c2c(-c3ccc(OC)nc3)c3ccccc3n2C)cc1	?	5.2µM*	-14%	i	i	-14%
FC(F)(F)c1ccccc1N/N=C/c1cccnc1	-1%	10%	4%	?	i	-5%
COc1cc(C(CC(=O)Nc2ccccn2)N2Cc3ccccc3C2=O)cc(OC)c1OC (stereo not given)	-10%	-8%	-1%	i	i	0%
Cc1ccc(-c2cc(C(=O)NCc3ccccn3)c3ccccc3n2)cc1	5%[9.22 µM]	?	-12%	i	i	-21%
CCOC(=O)Cc1csc(NC(=O)/C=C/c2ccc(Br)o2)n1	27%	?	-21%	i	15µM*	-5%
CC(=O)N1CCCc2cc(S(=O)(=O)N3CCC(C(=O)NCCC(C)C)CC3)ccc21	.	.	.	i	i	.
O=C(NCc1ccccc1)C1Cc2c(-c3cccc(F)c3)ccnc2O1 (stereo not given)	.	.	?	4.6µM*	1.5µM*	1.2µM*
COc1ccc(NC(=O)CN(Cc2ccccc2)S(C)(=O)=O)c(OC)c1	-1%	-15%	0%	i	i	3%
COC(=O)C1=CN(Cc2ccc(OC)c(OC)c2)C=C(C(=O)OC)C1c1ccc(F)cc1	21µM*	18µM*	-20%	?	i	1%
COC1=CC(=O)c2ccccc2C1=O	?	18µM*	12µM*	16µM*	?	5.2µM*
C=CCn1c(O)c(N=NC(=S)Nc2ccccc2F)c2ccccc21	-53%	-13%	-25%	?	i	?
CC(=O)CSc1nnc2c3ccccc3nc(C(C)(C)C)n12	?	?	-5%	i	i	-4%
COC(=O)c1ccc(Nc2cc(C)nc3ccc(C)cc23)cc1	18µM*	18µM*	21µM*	6.5µM*	?	23µM*
COc1cc(OC)c2c(-c3cccc(-c4ccc(CO)cc4)c3)cc(=O)oc2c1	0.73µM*	?	?	?	2.6µM*	0.52µM*
NS(=O)(=O)c1ccc(CCNc2nn3c(-c4cccc(OC(F)(F)F)c4)cnc3s2)cc1	.	.	8.2µM*	?	i	8.2µM*
O=C(O)CSCC(=O)Nc1cc(C(F)(F)F)ccc1Cl	-3%	-1%	7%	i	i	1%
CCOC(=O)c1ccccc1NC(=O)Cn1c(=O)n(Cc2nc(-c3ccccc3)no2)c(=O)c2ccccc21	.	.	.	i	i	.
CC(=O)N1CCN(CCS(=O)(=O)c2cc(Cl)ccc2Cl)CC1	?	15µM*	5%	i	i	19%
CCn1c(-c2ccccc2)ccc(C#N)c1=O	?	-179%[0.0737 µM]	1%	i	i	-8%
